# Assay results as given in PubChem BioAssay (Tox21).
# Several values for one entry are separate records, joined by “and”; a condition that tells them apart may be missing. Equal values may be shown once. Inconclusive results are not listed. Entries that show only a call come without a potency. Activity calls are given as the source filed them. Unless noted, calls follow the shape of the dose curve; as a rule, active = well fitted curve in the direction sought with a large enough effect in the repeat runs; inconclusive = weak or mixed curves; inactive = no such curve, though single readings can be large; an effect the other way counts as inactive or inconclusive.
# Tests used:
# [1] = qHTS assay to identify small molecule antagonists of the thyroid receptor (TR) signaling pathway - cell viability counter screen (AID 743064); also: nearly all actives have a fitted effect of over 50% in size; also: potency is read from the fitted curve at half-maximal effect
# Method in brief: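 Plate GH3.TRE-Luc cells; incubate 4 h at 37 °C; add compound, then T3 to 1 nM final; incubate 23.5 h; add CellTiter-Fluor; incubate 30 min at 37 °C, 5% CO2; read fluorescence.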
# [2] = qHTS assay to identify small molecule antagonists of the thyroid receptor (TR) signaling pathway (AID 743065); also: nearly all actives have a fitted effect of over 55% in size; also: potency is read from the fitted curve at half-maximal effect
# Method in brief: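 GH3.TRE-Luc rat pituitary cells (two TREs driving luciferase) were dosed with compound, then stimulated with 1 nM T3 (final) for 23.5 h at 37 C. ONE-Glo luminescence was the read-out, with CellTiter-Fluor fluorescence as the cytotoxicity counter-screen.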
# [3] = system: thyroid hormone receptor (rat, GH3 cells); assay: qHTS assay to identify small molecule agonists of the thyroid receptor (TR) signaling pathway (AID 743066; calls by dose curve)
# [4] = qHTS assay to identify small molecule antagonists of the estrogen receptor alpha (ER-alpha) signaling pathway - cell viability counter screen (AID 743074; calls by dose curve;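 also: HEK293 cells carrying ER-alpha-UAS-bla reporter stimulated with 17beta-estradiol; nearly all actives have a fitted effect of over 45% in size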)
# [5] = qHTS assay to identify small molecule antagonists of the estrogen receptor alpha (ER-alpha) signaling pathway using the BG1 cell line - cell viability counter screen (AID 743081);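 also: compound given together with 17beta-estradiol as the ER stimulus; nearly all actives have a fitted effect of over 45% in size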; also: potency is read from the fitted curve at half-maximal effect
# [6] = target: Aromatase (Homo sapiens) (UniProt P11511); assay: qHTS assay to identify aromatase inhibitors (AID 743083); also: series mostly up to about 70 µM; nearly all actives have a fitted effect of over 55% in size
# [7] = target: Estrogen receptor (Homo sapiens) (UniProt P03372); assay: qHTS assay to identify small molecule agonists of the estrogen receptor alpha (ER-alpha) signaling pathway (AID 743075; calls by dose curve;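 also: HEK293 GripTite cells with ER-alpha and UAS-driven beta-lactamase reporter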)
# [8] = target: Estrogen receptor (Homo sapiens) (UniProt P03372); assay: qHTS assay to identify small molecule agonists of the estrogen receptor alpha (ER-alpha) signaling pathway using the BG1 cell line (AID 743079); also: nearly all actives have a fitted effect of over 20% in size
# [9] = qHTS assay to identify small molecule antagonists of the estrogen receptor alpha (ER-alpha) signaling pathway using the BG1 cell line (AID 743080; calls by dose curve;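 also: BG1 cells stimulated with 17beta-estradiol alongside compound; series mostly up to about 70 µM; nearly all actives have a fitted effect of over 25% in size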)
# Method in brief: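 Seeding, 24 h rest, compound transfer from DMSO, 17beta-estradiol addition, 21.5 h incubation, CellTiter-Fluor (30 min, 37 C), then ONE-Glo (30 min, room temperature): this sequence was run on BG1-Luc-4E2 reporter cells.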
# Sequence of Estrogen receptor (Homo sapiens) (P03372 whole entry, looked up): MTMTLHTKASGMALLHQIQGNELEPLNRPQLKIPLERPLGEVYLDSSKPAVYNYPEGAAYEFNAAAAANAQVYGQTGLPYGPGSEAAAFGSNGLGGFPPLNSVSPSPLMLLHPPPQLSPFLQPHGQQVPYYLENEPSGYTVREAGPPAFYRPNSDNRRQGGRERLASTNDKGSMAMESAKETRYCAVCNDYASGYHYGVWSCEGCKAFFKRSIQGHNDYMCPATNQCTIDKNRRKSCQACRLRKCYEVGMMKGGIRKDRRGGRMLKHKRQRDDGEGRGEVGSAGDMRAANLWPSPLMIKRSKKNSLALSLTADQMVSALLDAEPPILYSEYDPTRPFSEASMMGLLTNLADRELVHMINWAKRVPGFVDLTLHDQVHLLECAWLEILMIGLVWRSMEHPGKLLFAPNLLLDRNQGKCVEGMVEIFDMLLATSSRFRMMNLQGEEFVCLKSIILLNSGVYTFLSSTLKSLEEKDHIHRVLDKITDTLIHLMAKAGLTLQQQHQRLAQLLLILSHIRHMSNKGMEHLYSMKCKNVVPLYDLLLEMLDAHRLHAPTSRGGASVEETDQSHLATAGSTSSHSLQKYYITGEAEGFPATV
# Sequence of Aromatase (Homo sapiens) (P11511 whole entry, looked up): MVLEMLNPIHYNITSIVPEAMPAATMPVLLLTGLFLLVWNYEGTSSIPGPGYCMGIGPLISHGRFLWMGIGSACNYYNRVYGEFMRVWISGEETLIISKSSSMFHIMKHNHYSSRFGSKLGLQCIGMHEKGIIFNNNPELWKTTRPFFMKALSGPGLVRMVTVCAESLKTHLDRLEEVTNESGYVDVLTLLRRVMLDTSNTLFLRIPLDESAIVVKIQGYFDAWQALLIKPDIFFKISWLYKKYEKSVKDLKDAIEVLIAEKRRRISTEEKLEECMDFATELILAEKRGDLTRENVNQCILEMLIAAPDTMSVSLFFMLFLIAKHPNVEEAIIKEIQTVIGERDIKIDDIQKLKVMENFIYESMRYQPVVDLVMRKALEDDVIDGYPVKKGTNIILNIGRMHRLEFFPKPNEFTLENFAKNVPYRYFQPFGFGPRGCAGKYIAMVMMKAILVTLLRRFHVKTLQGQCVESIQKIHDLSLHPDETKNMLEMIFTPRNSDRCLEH
Compound,Potency [1],Potency [2],Potency [3],Potency [4],Potency [5],Potency [6],Potency [7],Potency [8],Potency [9]
CC(=O)Oc1cc(C(F)(F)F)ccc1C(=O)O,inactive,inactive,inactive,inactive,inactive,inactive,–,–,–
N[C@@H](Cc1cnc[nH]1)C(=O)O,inactive,inactive,inactive,inactive,inactive,inactive,–,–,–
CC(C)C[C@@H](NC(=O)[C@@H](O)[C@H](N)Cc1ccccc1)C(=O)O,1.68 µM (active),inactive,inactive,–,2.37 µM (active),inactive,inactive,inactive,inactive
CCC(NC(C)C)C(O)c1ccc(O)c(O)c1 (centres undefined),inactive,inactive,inactive,inactive,inactive,inactive,–,–,–
CC1(C)C[C@@H]1C(=O)N/C(=C\CCCCSC[C@H](N)C(=O)O)C(=O)O,inactive,inactive,inactive,inactive,inactive,inactive,–,–,–
CNC(=O)OCc1cccc(COC(=O)NC)n1,inactive,inactive,inactive,inactive,inactive,inactive,–,–,–
CCOc1cc(CC(=O)N[C@@H](CC(C)C)c2ccccc2N2CCCCC2)ccc1C(=O)O,inactive,inactive,inactive,inactive,–,inactive,–,–,–
COc1cc([C@@H]2c3cc4c(cc3[C@@H](O[C@@H]3O[C@@H]5CO[C@@H](C)O[C@H]5[C@H](O)[C@H]3O)[C@H]3COC(=O)[C@H]23)OCO4)cc(OC)c1O,4.28 µM (active),9.44 µM (active) and 3.4 µM (active),inactive,inactive,inactive,inactive,–,–,–
CN(C)CCc1c[nH]c2ccc(Cn3cncn3)cc12,inactive,inactive,inactive,inactive,inactive,inactive,–,–,–
C[S+](CC[C@H](N)C(=O)O)C[C@H]1O[C@@H](n2cnc3c(N)ncnc32)[C@H](O)[C@@H]1O (some centres undefined),inactive,inactive,inactive,inactive,inactive,inactive,–,–,–
C[C@@H]1O[C@@H](OC[C@H]2O[C@@H](Oc3c(-c4ccc(OCCO)c(OCCO)c4)oc4cc(OCCO)cc(O)c4c3=O)[C@H](O)[C@@H](O)[C@@H]2O)[C@H](O)[C@H](O)[C@H]1O,inactive,inactive,inactive,inactive,inactive,inactive,–,–,–
N[C@H](CO)C(=O)O,inactive,inactive,inactive,inactive,inactive,inactive,–,–,–
COc1cc2c(c(OC)c1OC)-c1c(cc3c(c1OC)OCO3)C[C@@H](C)[C@](C)(O)C2,inactive,inactive,inactive,inactive,–,inactive,–,–,–
CC1(C)S[C@@H]2[C@H](NC(=O)[C@H](N)c3ccc(O)cc3)C(=O)N2[C@H]1C(=O)O,inactive,inactive,inactive,inactive,inactive,inactive,–,–,–
c1ccc(-n2cnnn2)cc1,inactive,inactive,inactive,inactive,inactive,inactive,–,–,–
NC(=O)[C@H]1O[C@@H](O)[C@H](O)[C@@H](O)[C@@H]1O,inactive,inactive,inactive,inactive,inactive,inactive,–,–,–
O=C(O)c1cc(=O)c2c3nc4ccccc4oc-3cc(=O)c2[nH]1,inactive,inactive,inactive,inactive,inactive,inactive,–,–,–
Cc1ccc(Cl)c(N)c1Cl,inactive,inactive,inactive,inactive,inactive,inactive,–,–,–
CCOC(=O)[C@H](CCc1ccccc1)N[C@@H](C)C(=O)N1[C@H](C(=O)O)C[C@H]2CCCC[C@@H]21,inactive,inactive,inactive,inactive,inactive,inactive,–,–,–
SC1CCCCC1,inactive,inactive,inactive,inactive,inactive,inactive,–,–,–
O=C1OC(=O)c2cc(-c3ccc4c(c3)C(=O)OC4=O)ccc21,inactive,inactive,inactive,–,inactive,inactive,inactive,inactive,inactive
FC(F)(F)COCC(F)(F)F,inactive,inactive,inactive,inactive,inactive,inactive,–,–,–
